{
  "source": "PubChem BioAssay AID1894",
  "about": "(NMMLSC, 2009)",
  "note": "The whole screen tested about 5,900 compounds, of which about 100 (1.7%) were called active.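 How the source made its calls: active means binding response below 72% of control, or above a set upper limit, though filed actives all read lower; inactive means the rest.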 The entries come from a sample that favours actives as a whole.",
  "data": [
    {"target": "Mitogen-activated protein kinase kinase kinase 3 (Homo sapiens) (UniProt Q99759)", "sequence (Q99759 whole entry, looked up)": "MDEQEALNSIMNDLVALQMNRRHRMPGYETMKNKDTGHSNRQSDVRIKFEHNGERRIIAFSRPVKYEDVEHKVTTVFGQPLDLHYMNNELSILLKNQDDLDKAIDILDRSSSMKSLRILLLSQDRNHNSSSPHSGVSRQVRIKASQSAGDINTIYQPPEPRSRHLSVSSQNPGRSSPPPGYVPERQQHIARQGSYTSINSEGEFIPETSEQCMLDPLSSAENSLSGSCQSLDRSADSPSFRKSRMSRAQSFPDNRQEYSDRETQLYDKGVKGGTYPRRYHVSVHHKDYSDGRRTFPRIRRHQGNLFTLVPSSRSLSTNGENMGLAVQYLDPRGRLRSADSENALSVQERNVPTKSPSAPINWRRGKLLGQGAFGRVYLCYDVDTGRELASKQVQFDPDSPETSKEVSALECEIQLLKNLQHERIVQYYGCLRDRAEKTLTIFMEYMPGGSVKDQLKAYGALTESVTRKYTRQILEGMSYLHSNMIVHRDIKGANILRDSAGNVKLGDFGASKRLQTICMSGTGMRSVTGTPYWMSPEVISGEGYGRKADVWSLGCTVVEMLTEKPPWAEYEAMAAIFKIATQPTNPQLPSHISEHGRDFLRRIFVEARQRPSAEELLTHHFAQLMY", "assay": "MEKK3 wild-type PB1 binding to MEK5, inhibitors, confirmation, biochemical, bead multiplex flow cytometry, single concentration, wildtype (AID 1894);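 further: 100% = DMSO only wells and 0% = binding blocked by excess unlabeled MEK5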", "settings": "Alexa488-MEK5 binding to MEKK3, at 10 µM, active compounds read low", "values": [
      {"smiles": "CCCCn1c(SCC(=O)NCCc2ccc(OC)c(OC)c2)nc2c1c(=O)n(C)c(=O)n2C", "binding response (% of control)": "100% (inactive)"},
      {"smiles": "Cc1noc(C)c1S(=O)(=O)N(C)Cc1ccccc1", "binding response (% of control)": "103% (inactive)"},
      {"smiles": "O=C1Nc2ccc(Br)cc2/C1=N/N=C/C1=C(N2CCOCC2)C(=C\\c2ccccc2)/CC1", "binding response (% of control)": "54% (active)"},
      {"smiles": "Cc1ccc(C(=O)NC(=S)Nc2ccc3[nH]c(=O)[nH]c3c2)cc1C", "binding response (% of control)": "100% (inactive)"},
      {"smiles": "O=C(O)/C=C\\C(=O)Nc1ccc(OCc2ccccc2)cc1", "binding response (% of control)": "98% (inactive)"},
      {"smiles": "CN1CCN(/N=C/c2ccc(C#N)cc2)CC1", "binding response (% of control)": "86% (inactive)"},
      {"smiles": "COCC(C)NC(=O)COc1nncc2ccccc12", "note": "(centres undefined)", "binding response (% of control)": "95% (inactive)"},
      {"smiles": "CCOC(=O)c1cc2c(nc1NC(=S)Nc1ccccc1)CC(C)(CC)OC2", "note": "(centres undefined)", "binding response (% of control)": "102% (inactive)"},
      {"smiles": "CCCCNC(=O)N1CCCC(N(C)CCc2ccc(OC)c(OC)c2)C1", "note": "(centres undefined)", "binding response (% of control)": "102% (inactive)"},
      {"smiles": "COc1ccc(CNC(=O)C2CCN(S(C)(=O)=O)CC2)cc1", "binding response (% of control)": "102% (inactive)"},
      {"smiles": "C/C=C/c1ccc(OCCCCN2CCC(C)CC2)c(OC)c1", "binding response (% of control)": "103% (inactive)"},
      {"smiles": "C=CCN(CC=C)S(=O)(=O)c1ccc(C(=O)Nc2sc3c(c2C(N)=O)CCCCC3)cc1", "binding response (% of control)": "100% (inactive)"},
      {"smiles": "Cc1ccccc1C(=O)NNC(=O)CN1C(=O)c2ccccc2C1=O", "binding response (% of control)": "93% (inactive)"},
      {"smiles": "CCOC(=O)c1c(NC(=O)c2ccc(S(=O)(=O)N(C)CC3CCCO3)cc2)sc2c1CC(C)(C)NC2(C)C", "note": "(centres undefined)", "binding response (% of control)": "99% (inactive)"},
      {"smiles": "CC1CCN(C2=NC(=O)/C(=C/c3cn[nH]c3-c3ccccc3)S2)CC1", "binding response (% of control)": "91% (inactive)"},
      {"smiles": "Cc1ccc(NC(=O)COc2ccc(-n3ccnc3)cc2)cc1Cl", "binding response (% of control)": "108% (inactive)"},
      {"smiles": "Cc1ccc(C(=O)N/C(=C/c2ccco2)C(=O)NCCc2c[nH]c3ccccc23)cc1C", "binding response (% of control)": "105% (inactive)"},
      {"smiles": "O=C(O)c1cccnc1NC1CCCC1", "binding response (% of control)": "108% (inactive)"},
      {"smiles": "CCCCN1C(=O)/C(=C(/C#N)C(N)=O)c2ccccc21", "binding response (% of control)": "99% (inactive)"},
      {"smiles": "COc1ccccc1N1CCN(CCCCOc2ccc(F)cc2)CC1", "binding response (% of control)": "103% (inactive)"},
      {"smiles": "Cc1onc(-c2ccccc2Cl)c1C(=O)OCC(=O)c1ccccc1", "binding response (% of control)": "100% (inactive)"},
      {"smiles": "COc1ccc(S(=O)(=O)Nc2ccc3oc(C)c(C(C)=O)c3c2)cc1", "binding response (% of control)": "100% (inactive)"},
      {"smiles": "COc1cc(CC(=O)N/N=C/c2ccccc2)c([N+](=O)[O-])cc1OC", "binding response (% of control)": "104% (inactive)"},
      {"smiles": "O=C(CN1CCN(C(=O)c2ccco2)CC1)Nc1ccc(Cl)c(C(F)(F)F)c1", "binding response (% of control)": "104% (inactive)"},
      {"smiles": "O=C(NCC1CCCCC1)c1cc(S(=O)(=O)N2CCCCC2)ccc1N1CCOCC1", "binding response (% of control)": "91% (inactive)"},
      {"smiles": "O=C(c1ccc(Br)o1)N(c1ccccn1)C1CCCCC1", "binding response (% of control)": "98% (inactive)"},
      {"smiles": "Cc1cccc(/C=N/NC(=O)CNc2cccc3ccccc23)n1", "binding response (% of control)": "110% (inactive)"},
      {"smiles": "CCOC(=O)C(NS(=O)(=O)c1ccc(C)cc1)(C(F)(F)F)P(=O)(OCC(C)C)OCC(C)C", "note": "(centres undefined)", "binding response (% of control)": "94% (inactive)"},
      {"smiles": "C[C@H]1CCC(=O)N([C@H](CSc2ccccc2)Cc2ccccc2)CC1", "binding response (% of control)": "108% (inactive)"},
      {"smiles": "O=C(CCCO)N/N=C/c1cc(Br)ccc1O", "binding response (% of control)": "102% (inactive)"},
      {"smiles": "FC(F)(F)c1cccc(N/N=C/c2ccccc2)c1", "binding response (% of control)": "105% (inactive)"},
      {"smiles": "O=C(CSc1ccc(-c2ccc(F)cc2)nn1)Nc1ccc2c(c1)OCCO2", "binding response (% of control)": "104% (inactive)"},
      {"smiles": "COc1ccccc1NC(=S)N1CCN(c2ccc(F)cc2)CC1", "binding response (% of control)": "102% (inactive)"},
      {"smiles": "Cc1cccc(-c2ncc(CN3CCC(CO)(CCCc4ccccc4)CC3)cn2)c1", "binding response (% of control)": "107% (inactive)"},
      {"smiles": "Cc1cc(C(=O)OCC(=O)N2c3ccccc3NC(=O)C2(C)C)c(C)n1-c1ccccc1", "binding response (% of control)": "106% (inactive)"},
      {"smiles": "Cc1no[n+]([O-])c1COc1ccccc1/C=C1\\NC(=S)NC1=O", "binding response (% of control)": "101% (inactive)"},
      {"smiles": "CC(C)CC(=O)NC(=S)NCc1ccccc1", "binding response (% of control)": "99% (inactive)"},
      {"smiles": "CN1C(=O)/C(=C\\c2ccc(-c3ccccc3)o2)SC1=S", "binding response (% of control)": "70% (active)"},
      {"smiles": "COc1ccc(S(=O)(=O)N2CN(CCc3ccc(OC)c(OC)c3)c3nc4ccccc4nc32)cc1", "binding response (% of control)": "97% (inactive)"},
      {"smiles": "COc1cc(Br)c(-c2sc(Nc3ccccc3)n[n+]2-c2ccccc2)cc1OC", "binding response (% of control)": "102% (inactive)"},
      {"smiles": "Cc1nn(-c2ccccc2)c(NC(=O)c2cccs2)c(-c2ccc(Cl)cc2)c1=O", "binding response (% of control)": "101% (inactive)"},
      {"smiles": "CC(=O)Nc1ccc(N2CCOCC2)c(C(=O)Nc2cccc(C)c2)c1", "binding response (% of control)": "105% (inactive)"},
      {"smiles": "c1ccc2c(c1)C(=NC1CCCCC1)NC2=NC1CCCCC1", "binding response (% of control)": "104% (inactive)"},
      {"smiles": "Cc1cc2cc(CNC(=O)c3cccs3)ccc2[nH]1", "binding response (% of control)": "77% (inactive)"}
    ]}
  ]
}
